Where a name gives a salt, the structure may show the parent alone. ± gives the standard deviation of the averaged measurements.

The assay concerns TOV-21G. Kind of assay: cell viability relative to DMSO control (MTS) (fraction of DMSO control); higher = more viable cells / less growth inhibition. Conditions: 10 µM; 48 h. The procedure, abridged:
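Viability values are fractions of the vehicle-treated control. They come from an MTS assay run per the manufacturer's instructions on TOV-21G and ES2 clear cell carcinoma cells, seeded at 5000 cells per well in 96-well plates. Each compound of a 367-member […] library was added at 10 µM final after 24 h of growth, and the readout was taken after a further 48 h.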
`C/C=C/C/C=C/CCC(=O)[C@H]1O[C@H]1C(N)=O` [Cerulenin] yielded a cell viability of 1.03.
For `C[C@@H]1C[C@H]2[C@@H]3CCC4=CC(=O)C=C[C@]4(C)[C@@]3(F)[C@@H](O)C[C@]2(C)[C@@]1(O)C(=O)CO` [Dexamethasone] the value was 1.29; for `Cc1cc([N+](=O)[O-])ccc1NS(=O)(=O)c1cc(Cl)ccc1Cl`, 1.14; for `CO[C@@H]1[C@H](OC(=O)/C=C/C=C/C=C/C=C/C(=O)O)CC[C@]2(CO2)[C@H]1[C@@]1(C)O[C@@H]1CC=C(C)C` [Fumagillin], 0.991.
The result for `CC(C)C[C@@H](N)[C@H](O)C(=O)N[C@H](C(=O)N[C@H](C(=O)N[C@@H](CC(=O)O)C(=O)O)C(C)C)C(C)C` [Amastatin] reads 1.02; that for `C[C@]1(c2nc3c(C(N)=O)cccc3[nH]2)CCCN1` [ABT-888 (Veliparib)], 0.892; that for `CCCCC[C@H](CC(=O)NO)C(=O)N[C@H](C(=O)N1CCC[C@H]1CO)C(C)C` [Actinonin], 0.848.
For `CCN1/C(=C/C(C)=O)Sc2ccc(OC)cc21` the value was 1.01.
Consider `O=C(Nc1cccc2cccnc12)c1ccc(N2C(=O)[C@@H]3[C@H](C2=O)[C@@H]2C=C[C@H]3C2)cc1` [IWR-1-endo], for which the cell viability turned out to be 0.582.
Turning to `COc1c(C=O)c(O)cc2c1C(=O)c1ccccc1C2=O` [Damnacanthal], the cell viability turned out to be 0.974 ± 0.19.
Regarding `O=c1cc(-c2ccccc2)oc2cc(O)c(O)c(O)c12` [Baicalein], the cell viability was 0.821.
The result for `OC[C@H]1NC[C@H](O)[C@@H](O)[C@@H]1O` [Deoxynojirimycin] reads 1.19; that for `CN(C)S(=O)(=O)c1ccc2c(c1)/C(=C/c1cc3c([nH]1)CCCC3)C(=O)N2`, 0.891.
Compound `COc1cc2nccc(Oc3ccc(NC(=S)NC(=O)c4ccccc4C)cc3)c2cc1OC` [PDGF receptor tyrosine kinase inhibitor V] displayed a cell viability of 0.525.
`COc1cc2ncnc(Nc3ccc(F)c(Cl)c3)c2cc1OCCCN1CCOCC1` [gefitinib] had a cell viability of 0.889.
In the case of `Nc1cccc2c1CN(C1CCC(=O)NC1=O)C2=O` (configuration not stated) [lenalidomide], the cell viability worked out at 0.954.
The result for `Cc1nc(Nc2ncc(C(=O)Nc3c(C)cccc3Cl)s2)cc(N2CCN(CCO)CC2)n1` [dasatinib] reads 0.815; that for `COc1cc2ncnc(Nc3ccc(NC(=O)c4ccccc4)cc3)c2cc1OC` [Aurora kinase inhibitor II], 0.688.
The result for `CC[C@]1(O)C[C@@H]2CN(CCc3c([nH]c4ccccc34)[C@@](C(=O)OC)(c3cc4c(cc3OC)N(C)[C@H]3[C@@](O)(C(=O)OC)[C@H](OC(C)=O)[C@]5(CC)C=CCN6CC[C@]43[C@@H]65)C2)C1` [Vinblastine sulfate] reads 0.427; that for `CCCCN1C(=O)C2Cc3c([nH]c4ccccc34)C(c3cccc(O)c3)N2C1=O` (configuration not stated), 0.46; that for `CC1(C)CCC(C)(C)c2cc(NC(=O)c3ccc(C(=O)O)cc3)ccc21` [tamibarotene], 1.49.
In turn, `O=C1CCC(N2C(=O)c3ccccc3C2=O)C(=O)N1` (configuration not stated) [thalidomide] returned a cell viability of 0.989.
For `C[C@@H](Oc1cc(-c2cnn(C3CCNCC3)c2)cnc1N)c1c(Cl)ccc(F)c1Cl` [crizotinib], the cell viability came out at 0.333.
For `NNCCc1ccccc1` [Phenelzine], the cell viability was 1.25.
In the case of `CCN(CC)CC(=O)Nc1c(C)cccc1C` [Lidocaine], the cell viability was determined as 1.4.
As for `CC(C)CC(NC(=O)CNC(=O)OCc1ccccc1)C(=O)NC(Cc1ccccc1)C(=O)CCl` (configuration not stated), the cell viability worked out at 0.479.
The compound `C=CCc1cccc(/C=N/NC(=O)CN2CCN(Cc3ccccc3)CC2)c1O` returned a cell viability of 0.821.

For the origin of these results see the supplement of paper PMC12669797.
